The results in this text go back to PubChem BioAssay (EPA / NIEHS).

Values joined by “and” are separate entries in the source; they are usually repeats but may differ in a detail not shown here. Equal entries are not always repeated. Records with an inconclusive call do not appear. Active and inactive are the calls of the source. How the source made its calls: active means hit-call score of the fitted dose curve at least 0.9, where 1 is the maximum; inconclusive means response in the unintended direction; inactive means score below 0.9.

The target in assay [1] is human Peripheral-type Benzodiazepine Receptor (PBR), TSPO (gene 706) (UniProt P30536). Description: NVS_MP_hPBR: NovaScreen (NVS) Membrane Protein Assay for human Peripheral-type Benzodiazepine Receptor (PBR) (AID 2283331).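 Further: hits reduce radioligand binding relative to DMSO baseline.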 Summed up: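 Scintillation counts of filter-bound radioligand served as read-out after 1 h chemical dosing of human colonic membrane preparations. Activity was scored as signal loss against DMSO; initial duplicates at 25 uM, confirmatory concentration series afterward.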

Assay [2] deals with Sodium channel protein type 1 subunit alpha (Rattus norvegicus) (UniProt P04774). Description: NVS_IC_rNaCh_site2: NovaScreen (NVS) Ion Channel Assay for rat Sodium Channel, Site 2 (NaCh) (AID 2283322).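 Further: hit means loss of radioligand binding signal relative to DMSO so AC50 marks displacement.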 Summed up: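 Membranes: rat forebrain. Format: competitive radioligand displacement, filter separation, scintillation readout, 1 h exposure. Primary screen in duplicate at 25 uM; actives retested in concentration series.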

The target in assay [3] is rat Corticotropin Releasing Factor Receptor (CRF), Crhr1 (gene 58959) (UniProt P35353). Nature of the assay: NVS_GPCR_rCRF: NovaScreen (NVS) G Protein-Coupled Receptor Assay for rat Corticotropin Releasing Factor Receptor (CRF) (AID 2283300). Put shortly:
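Rat cortical membranes used as receptor source in a radioligand competitive displacement binding assay; scintillation read 2 h after dosing. Primary screen run in duplicate at 25 uM; loss of signal versus DMSO baseline indicates binding.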

For assay [4], the target named is rat Gamma-Aminobutyric Acid Type B Receptor (GABBR), Gabbr1 (gene 81657) (UniProt Q9Z0U4). Nature of the assay: NVS_GPCR_rGABBR: NovaScreen (NVS) G Protein-Coupled Receptor Assay for rat Gamma-Aminobutyric Acid Type B Receptor (GABBR) (AID 2283301). Summed up: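 Radioligand displacement on rat cortical membranes, 1 h, filter-based scintillation counting. Primary screen at 25 uM in duplicate; compounds passing threshold re-tested in concentration-response up to 50 uM; loss of binding fitted against DMSO.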

The target in assay [5] is rat Glutamate, NMDA Agonist Site (GluNMDA), Grin1 (gene 24408) (UniProt P35439). Nature of the assay: NVS_LGIC_rGluNMDA_Agonist: NovaScreen (NVS) Ligand-Gated Ion Channel Assay for rat Glutamate, NMDA Agonist Site (GluNMDA) (AID 2283327). Summed up:
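Rat forebrain membranes, radioligand binding in the agonist-site protocol; 1 h after dosing; filter-based scintillation counting. Single-concentration duplicate screen at 25 uM, then concentration-response up to 50 uM for actives; gain-of-signal vs DMSO.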

In assay [6] the target is Voltage-dependent N-type calcium channel subunit alpha-1B (Rattus norvegicus) (UniProt Q02294). Nature of the assay: NVS_IC_rCaChN: NovaScreen (NVS) Ion Channel Assay for rat Calcium Channel, Type N (CaChN) (AID 2283317).
The test system of assay [7] is rat Adrenergic, Alpha 1B Receptor (Adra1B), gene 24173. Description: NVS_GPCR_rAdra1B: NovaScreen (NVS) G Protein-Coupled Receptor Assay for rat Adrenergic, Alpha 1B Receptor (Adra1B) (AID 2283297). Put shortly: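 Rat liver membranes, radioligand displacement with filter-based scintillation detection, 1 h incubation. Primary screen in duplicate at 25 uM; actives retested in concentration series; activity relative to DMSO.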

Assay [8] concerns the target rat Neurotensin Receptor (NTS), Ntsr1 (gene 366274) (UniProt P20789). Nature of the assay: NVS_GPCR_rNTS: NovaScreen (NVS) G Protein-Coupled Receptor Assay for rat Neurotensin Receptor (NTS) (AID 2283308). Summed up:
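Rat forebrain membranes; radioligand binding with competitive displacement, read by filter-based scintillation counting 1 h after dosing. Primary screen in duplicate at 25 uM; actives (e.g., 30% inhibition) rerun in concentration-response up to 50 uM, loss-of-signal versus DMSO.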

Assay [9] has as its target rat Thyrotropin Releasing Hormone Receptor (TRH), Trhr (gene 25570) (UniProt Q01717). Nature of the assay: NVS_GPCR_rTRH: NovaScreen (NVS) G Protein-Coupled Receptor Assay for rat Thyrotropin Releasing Hormone Receptor (TRH) (AID 2283329).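 Further: hit means lower bound tracer signal versus DMSO baseline.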 Put shortly:
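Competitive radioligand binding on rat forebrain membrane preparations, with filtration and scintillation readout after 4 h. Primary testing in duplicate at 25 uM; actives confirmed in concentration-response. DMSO defined baseline.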

The target in assay [10] is rat Gamma-Aminobutyric Acid Type A Receptor, Non-Selective (GABAR-NonSelective), Gabra1 (gene 29705) (UniProt P62813). Nature of the assay: NVS_LGIC_rGABAR_NonSelective: NovaScreen (NVS) Ligand-Gated Ion Channel Assay for rat Gamma-Aminobutyric Acid Type A Receptor, Non-Selective (GABAR-NonSelective) (AID 2283326). Put shortly: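 Radioligand displacement on rat whole-brain extract, 1 h, filter scintillation readout; signal loss fitted versus DMSO. Primary screen in duplicate at 25 uM; hits (e.g. ≥30% inhibition) retested in concentration-response up to 50 uM.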

Assay [11] deals with rat Adrenergic Receptor, Alpha 2 (Adra2), Non-selective Binding, Adra2a (gene 25083) (UniProt P22909). Nature of the assay: NVS_GPCR_rAdra2_NonSelective: NovaScreen (NVS) G Protein-Coupled Receptor Assay for rat Adrenergic Receptor, Alpha 2 (Adra2), Non-selective Binding (AID 2283299). Put shortly:
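Rat cortical membranes, radioligand competitive displacement read by filter-based scintillation counting 1.25 hours after dosing. Primary screen in duplicate at 25 uM; actives followed up in concentration series.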

For assay [12], the target named is rat Neonicotinoid receptor (NNR), Chrna7 (gene 25302) (UniProt Q05941). Nature of the assay: NVS_LGIC_rNNR_BungSens: NovaScreen (NVS) Ligand-Gated Ion Channel Assay for rat Neonicotinoid receptor (NNR) (AID 2283315). Summed up: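 Radioligand displacement binding on rat cortical membranes, 2.5 h incubation, filtration and scintillation counting. Loss of specific binding fitted relative to DMSO.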

Assay [13] concerns NCBI gene 24521. Description: NVS_IC_rKATPCh: NovaScreen (NVS) Ion Channel Assay for rat Potassium Channel, ATP-Sensitive (KATPCh) (AID 2283319). Put shortly:
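Rat cortical membranes; radioligand binding at ATP-sensitive K channel site, filter-based scintillation counting 2 h after dosing. Single-point duplicate screen at 25 uM, hits rerun in concentration-response up to 50 uM; loss of signal versus DMSO.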

Assay [14] has as its target human Constitutive Androstane Receptor (CAR), NR1I3 (gene 9970) (UniProt Q14994). Nature of the assay: NVS_NR_hCAR_Agonist: NovaScreen (NVS) Nuclear Receptor Binding Assay for human Constitutive Androstane Receptor Agonism (CAR) (AID 2283328). Summed up:
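Cell-free TR-FRET binding readout with extracted human CAR protein, read 1 h after dosing. Gain of signal fitted against DMSO baseline. Single-concentration duplicates at 25 uM, then concentration-response up to 50 uM for actives.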

Sequence of human Peripheral-type Benzodiazepine Receptor (PBR), TSPO (gene 706) (P30536 whole entry, looked up): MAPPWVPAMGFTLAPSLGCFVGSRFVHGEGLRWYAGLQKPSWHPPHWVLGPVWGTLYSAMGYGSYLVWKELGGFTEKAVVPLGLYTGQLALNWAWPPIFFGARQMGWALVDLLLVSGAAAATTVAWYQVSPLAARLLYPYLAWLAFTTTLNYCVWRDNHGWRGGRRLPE
Sequence of rat Thyrotropin Releasing Hormone Receptor (TRH), Trhr (gene 25570) (Q01717 whole entry, looked up): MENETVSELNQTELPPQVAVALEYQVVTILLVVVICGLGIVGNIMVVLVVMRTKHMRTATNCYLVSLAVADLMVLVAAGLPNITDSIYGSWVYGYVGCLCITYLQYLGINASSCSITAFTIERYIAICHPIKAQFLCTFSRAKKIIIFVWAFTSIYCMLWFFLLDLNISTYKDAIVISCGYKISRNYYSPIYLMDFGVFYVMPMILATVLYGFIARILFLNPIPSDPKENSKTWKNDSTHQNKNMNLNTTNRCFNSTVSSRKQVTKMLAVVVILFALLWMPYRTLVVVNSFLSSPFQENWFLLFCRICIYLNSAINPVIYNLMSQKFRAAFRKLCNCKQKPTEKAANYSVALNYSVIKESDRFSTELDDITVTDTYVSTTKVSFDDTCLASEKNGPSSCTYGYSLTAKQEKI
Sequence of rat Adrenergic Receptor, Alpha 2 (Adra2), Non-selective Binding, Adra2a (gene 25083) (P22909 whole entry, looked up): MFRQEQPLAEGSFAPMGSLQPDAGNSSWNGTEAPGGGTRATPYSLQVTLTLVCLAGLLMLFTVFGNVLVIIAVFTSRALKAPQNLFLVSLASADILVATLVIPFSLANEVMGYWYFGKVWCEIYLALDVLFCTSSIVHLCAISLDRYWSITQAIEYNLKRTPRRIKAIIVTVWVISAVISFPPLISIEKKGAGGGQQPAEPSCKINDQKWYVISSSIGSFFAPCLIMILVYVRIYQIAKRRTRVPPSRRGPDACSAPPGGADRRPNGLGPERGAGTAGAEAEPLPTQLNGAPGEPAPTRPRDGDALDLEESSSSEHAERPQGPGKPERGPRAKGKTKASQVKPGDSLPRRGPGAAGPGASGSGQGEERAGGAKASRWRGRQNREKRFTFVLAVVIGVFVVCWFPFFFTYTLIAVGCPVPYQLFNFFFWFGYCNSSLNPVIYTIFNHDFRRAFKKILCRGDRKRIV
Sequence of rat Gamma-Aminobutyric Acid Type A Receptor, Non-Selective (GABAR-NonSelective), Gabra1 (gene 29705) (P62813 whole entry, looked up): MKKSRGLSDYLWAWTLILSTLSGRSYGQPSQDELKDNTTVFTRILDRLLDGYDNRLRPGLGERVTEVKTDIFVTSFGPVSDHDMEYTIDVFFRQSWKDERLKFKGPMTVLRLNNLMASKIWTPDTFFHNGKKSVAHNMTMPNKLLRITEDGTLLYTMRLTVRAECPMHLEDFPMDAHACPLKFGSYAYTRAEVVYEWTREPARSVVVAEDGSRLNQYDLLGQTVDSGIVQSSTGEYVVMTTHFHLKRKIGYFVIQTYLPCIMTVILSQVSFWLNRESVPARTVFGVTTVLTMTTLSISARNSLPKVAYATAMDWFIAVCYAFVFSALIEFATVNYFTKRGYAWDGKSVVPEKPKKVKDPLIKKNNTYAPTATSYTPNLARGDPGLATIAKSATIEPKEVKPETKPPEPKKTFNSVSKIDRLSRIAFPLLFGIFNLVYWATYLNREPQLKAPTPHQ
Sequence of rat Corticotropin Releasing Factor Receptor (CRF), Crhr1 (gene 58959) (P35353 whole entry, looked up): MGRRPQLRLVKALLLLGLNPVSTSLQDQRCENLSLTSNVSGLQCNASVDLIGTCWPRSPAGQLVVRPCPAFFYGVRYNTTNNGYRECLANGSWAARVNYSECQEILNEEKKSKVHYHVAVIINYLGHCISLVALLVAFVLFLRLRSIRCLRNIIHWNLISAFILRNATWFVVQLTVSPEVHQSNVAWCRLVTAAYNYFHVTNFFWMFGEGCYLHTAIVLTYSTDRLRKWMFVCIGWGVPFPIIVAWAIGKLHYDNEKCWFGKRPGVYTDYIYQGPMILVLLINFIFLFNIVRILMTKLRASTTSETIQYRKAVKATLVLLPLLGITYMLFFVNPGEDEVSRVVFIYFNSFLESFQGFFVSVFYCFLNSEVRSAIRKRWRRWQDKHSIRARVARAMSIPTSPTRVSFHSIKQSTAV
Sequence of human Constitutive Androstane Receptor (CAR), NR1I3 (gene 9970) (Q14994 whole entry, looked up): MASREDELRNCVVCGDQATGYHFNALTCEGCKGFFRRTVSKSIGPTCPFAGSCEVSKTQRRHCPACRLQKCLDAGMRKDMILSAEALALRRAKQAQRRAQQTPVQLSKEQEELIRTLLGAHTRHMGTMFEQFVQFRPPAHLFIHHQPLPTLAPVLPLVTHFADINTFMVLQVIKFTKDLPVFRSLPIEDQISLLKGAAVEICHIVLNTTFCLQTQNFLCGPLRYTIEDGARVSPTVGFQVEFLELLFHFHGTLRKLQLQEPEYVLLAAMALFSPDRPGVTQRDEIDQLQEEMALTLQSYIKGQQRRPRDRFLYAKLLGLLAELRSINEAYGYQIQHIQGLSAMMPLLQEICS
Sequence of rat Neonicotinoid receptor (NNR), Chrna7 (gene 25302) (Q05941 whole entry, looked up): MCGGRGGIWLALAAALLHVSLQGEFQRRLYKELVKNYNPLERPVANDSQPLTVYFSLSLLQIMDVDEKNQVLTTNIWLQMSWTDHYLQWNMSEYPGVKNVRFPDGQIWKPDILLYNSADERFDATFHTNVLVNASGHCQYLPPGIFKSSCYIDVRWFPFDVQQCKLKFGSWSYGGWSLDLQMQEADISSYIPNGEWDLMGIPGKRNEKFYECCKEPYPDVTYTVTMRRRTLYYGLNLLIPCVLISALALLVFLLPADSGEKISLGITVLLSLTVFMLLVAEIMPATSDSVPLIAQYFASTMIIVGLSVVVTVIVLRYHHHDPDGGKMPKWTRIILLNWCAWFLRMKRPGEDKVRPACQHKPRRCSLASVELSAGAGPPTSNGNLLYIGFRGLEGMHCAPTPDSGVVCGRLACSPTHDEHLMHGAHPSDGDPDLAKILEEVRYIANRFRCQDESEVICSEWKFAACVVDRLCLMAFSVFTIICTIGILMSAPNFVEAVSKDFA
Sequence of rat Neurotensin Receptor (NTS), Ntsr1 (gene 366274) (P20789 whole entry, looked up): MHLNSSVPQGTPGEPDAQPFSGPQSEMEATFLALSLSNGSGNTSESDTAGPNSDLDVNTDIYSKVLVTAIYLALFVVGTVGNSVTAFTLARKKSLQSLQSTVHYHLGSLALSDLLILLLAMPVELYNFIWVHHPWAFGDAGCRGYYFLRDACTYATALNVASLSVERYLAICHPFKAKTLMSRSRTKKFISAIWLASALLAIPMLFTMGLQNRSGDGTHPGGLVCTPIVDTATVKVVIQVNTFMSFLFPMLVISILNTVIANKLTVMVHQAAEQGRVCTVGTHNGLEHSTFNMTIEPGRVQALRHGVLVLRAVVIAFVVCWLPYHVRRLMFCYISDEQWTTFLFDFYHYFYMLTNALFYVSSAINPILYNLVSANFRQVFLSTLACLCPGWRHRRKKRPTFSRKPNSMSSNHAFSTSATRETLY
Sequence of rat Gamma-Aminobutyric Acid Type B Receptor (GABBR), Gabbr1 (gene 81657) (Q9Z0U4 whole entry, looked up): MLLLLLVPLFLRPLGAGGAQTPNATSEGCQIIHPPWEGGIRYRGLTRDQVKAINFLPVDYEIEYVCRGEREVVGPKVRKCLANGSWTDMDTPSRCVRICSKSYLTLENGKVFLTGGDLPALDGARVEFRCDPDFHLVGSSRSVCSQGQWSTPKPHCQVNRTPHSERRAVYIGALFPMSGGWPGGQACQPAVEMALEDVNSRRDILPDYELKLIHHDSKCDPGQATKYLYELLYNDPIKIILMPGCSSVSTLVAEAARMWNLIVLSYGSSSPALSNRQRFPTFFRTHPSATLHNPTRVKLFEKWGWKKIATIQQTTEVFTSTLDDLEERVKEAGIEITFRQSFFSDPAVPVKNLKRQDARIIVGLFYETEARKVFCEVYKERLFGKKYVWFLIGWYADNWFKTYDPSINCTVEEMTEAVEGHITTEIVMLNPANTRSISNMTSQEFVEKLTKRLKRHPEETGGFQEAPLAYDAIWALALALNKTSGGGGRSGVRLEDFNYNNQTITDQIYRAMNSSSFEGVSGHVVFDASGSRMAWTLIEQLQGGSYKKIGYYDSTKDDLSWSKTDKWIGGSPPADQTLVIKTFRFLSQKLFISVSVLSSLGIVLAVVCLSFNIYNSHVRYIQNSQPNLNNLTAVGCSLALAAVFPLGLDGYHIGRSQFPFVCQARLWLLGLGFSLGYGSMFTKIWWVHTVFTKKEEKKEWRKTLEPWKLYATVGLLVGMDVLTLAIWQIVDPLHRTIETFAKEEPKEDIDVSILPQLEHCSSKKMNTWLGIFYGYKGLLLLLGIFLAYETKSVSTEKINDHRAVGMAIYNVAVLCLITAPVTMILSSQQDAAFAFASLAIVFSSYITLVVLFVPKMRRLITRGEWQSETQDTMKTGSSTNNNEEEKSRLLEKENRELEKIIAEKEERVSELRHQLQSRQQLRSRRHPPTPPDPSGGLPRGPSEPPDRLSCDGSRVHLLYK

As usually defined, the AC50 is the midpoint of the concentration-response curve, whichever way the signal moves. Consider `N#Cc1c(-c2ccc(Cl)cc2)[nH]c(C(F)(F)F)c1Br`, for which, in assay [1], the AC50 is 0.122 µM (active).

For `CCCCOCCOP(=O)(OCCOCCCC)OCCOCCCC`, in assay [2], the compound was called inactive. Moreover, the AC50 in assay [1] is 7.98 µM (active) and 6.27 µM (active).

As for `CC(Cc1ccc(OCC(=O)O)cc1)NCC(O)c1csc(C(F)(F)F)n1` (stereo not given), the compound was classed as inactive in assay [3], in [4] and in assay [5].

With `ClC1=C(Cl)C2(Cl)C3C(Cl)C(Cl)CC3C1(Cl)C2(Cl)Cl` (stereo not given), the result in assay [6] was inactive.

As for `CCCCN(CCCC)SN(C)C(=O)Oc1cccc2c1OC(C)(C)C2`, the compound was called inactive in [7] and in assay [8].

Turning to `c1ccc(OP(Oc2ccccc2)Oc2ccccc2)cc1`, in assay [1], the AC50 was 17.6 µM (active).

Take `CC(C)(C)N(NC(=O)c1ccc(Cl)cc1)C(=O)c1ccccc1`: in assay [9], the result was inactive.

With `C=CC(=O)OCC(CC)(COC(=O)C=C)COC(=O)C=C`, the AC50 in [1] was 17.2 µM (active).

As for `c1cc2c3c(cccc3c1)CC2`, the AC50 in assay [10] is 1.7 µM (active).

Turning to `CCOP(=S)(Oc1ccc([N+](=O)[O-])cc1)c1ccccc1` (stereo not given), the compound was classed as inactive in assay [1].

As to `CC(C)Nc1ccc(Nc2ccccc2)cc1`, in [11], the AC50 is 25 µM (active).

As for `Nc1ccc2ccccc2c1`, the AC50 in [1] was 6.61 µM (active).

Take `Cc1cc(C)c(C(=O)P(=O)(c2ccccc2)c2ccccc2)c(C)c1`: the call in [12] and in assay [2] was inactive. The AC50 in assay [1] is 3.55 µM (active).

On to `CCOP(=S)(NC(C)C)Oc1ccccc1C(=O)OC(C)C` (stereo not given), for which the AC50 in [1] is 9.3 µM (active).

Take `CCOS(=O)(=O)OCC`: the compound was called inactive in [10].

Consider `OCC1CO1` (stereo not given), for which, in [13], the result was inactive.

For the compound `CC(C)(C)c1ccccc1OP(=O)(Oc1ccccc1)Oc1ccccc1`, the compound was classed as inactive in assay [2]. The AC50 in [1] was 1.16 µM (active).

With `CCCCC(CC)COP(=O)(Oc1ccccc1)Oc1ccccc1` (stereo not given), the call in assay [11] and in assay [9] was inactive. Further, the AC50 in [1] was 10.9 µM (active).

As to `CC(C)(C)c1ccc(O)cc1`, in assay [1], the compound was classed as inactive.

Take `c1ccc2c(c1)sc1ccccc12`: the compound was classed as inactive in assay [9].

On to `c1ccc2c(c1)Nc1ccccc1S2`, for which the compound was called inactive in [14].
